IL1B secr inh – inflammasome signaling inhibition, IL-1 beta readout. THP-1 LPS/ATP IL-1B secretion, AlphaLISA, 16 h; stronger effect = lower value. activity change, % at 57.5 µM. hit rate 4.7% among 360,000. AID 743279; in the data active = activity change below about -50%; inconclusive = mostly about -30% to -49%
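THP-1 cells pretreated 1 hr with compounds (up to 57.5 uM final), then stimulated with LPS (250 ng/mL final) plus ATP (1.25 mM final); secreted IL-1B measured by AlphaLISA after 16 hr, decreased signal indicating inhibition.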
HT1080-NT tox – kills 2HG-producing HT-1080-NT fibrosarcoma cells | HT-1080-NT fibrosarcoma viability, CellTiter-Glo ATP luminescence, 48 h | Potency, µM (titrated, usually from 46.1 µM), without a hit: at the top dose activity, negative = less viability, hits mostly cytotoxic | hit rate 1.6% among 360,000 | AID 686970;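 also: NT is the 2HG producing partner of a matched IDH1 knockdown line; potency is read from the fitted curve at half-maximal effect; 0% = DMSO-treated cells and -100% = media-only wells without cells; nearly all actives have a fitted effect of over 55% in size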
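Viability by CellTiter-Glo luminescence after 48 h compound exposure at 37C of HT-1080-NT cells (750/well, RPMI, 5% FBS). % activity scaled between DMSO wells and medium-only wells, then curve-fitted and categorized by curve class.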
HT1080 IDH1KD tx – toxicity to HT-1080 IDH1 knockdown cells (counter line) | HT-1080 IDH1 knockdown viability, ATP luminescence, 48 h | Potency, µM (doses to about 46.1 µM), for inactives: top-dose activity, negative = toxicity, hits mostly cytotoxic | hit rate 2% among 360,000;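 also: potency is read from the fitted curve at half-maximal effect; 0% = DMSO wells and -100% = cell-free medium wells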
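HT-1080-IDH1KD cells (IDH1 knocked down), 750/well in RPMI with 5% FBS, treated with compound 48 h at 37 degrees C. Viability by CellTiter-Glo luminescence, normalised to DMSO and no-cell wells; concentration-response curves classed.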
TDP1 cell noCPT – qHTS for Inhibitors of human tyrosyl-DNA phosphodiesterase 1 (TDP1): qHTS in cells in absence of CPT. hit rate 15% among 420,000. DT40 Tdp1-/- hTDP1 cells, no CPT, ATP luminescence, 48 h. Potency, µM (doses to about 46.2 µM), inactives show at the highest dose activity change, negative = growth inhibition, hits mostly inhibitors; also: potency is read from the fitted curve at half-maximal effect; nearly all actives have a fitted effect of over 55% in size
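Cells were dispensed at 400 per well, compounds added by pin tool, plates incubated ≥48 hr at 37 °C, then CellTiter-Glo added for 30 min at room temperature before luminescence reading. Line: DT40 Tdp1-/- complemented with hTDP1; camptothecin omitted.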
DT40 TDP1 CPT – DT40-hTDP1 cell growth loss with CPT | chicken DT40 Tdp1-/-;hTDP1 cells + 20 nM CPT, ATP luminescence, 48 h | Potency, µM (titrated, usually from 46.2 µM), inactives show at the highest dose activity change, negative = growth inhibition, usual class: inhibitors | AID 686979 | hit rate 12% among 420,000; also: potency is read from the fitted curve at half-maximal effect; nearly all actives have a fitted effect of over 55% in size
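Cell growth measured by CellTiter-Glo luminescence after a minimum 48 h, 37 C compound exposure with 20 nM CPT in Tdp1-knockout DT40 cells stably expressing hTDP1, seeded 400/well; qHTS titration format.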
Numbers without * were called inactive; ? = inconclusive; · = no result shown. In the library only some 19% were active in any assay of this set; here they are far more common. Unless noted, calls follow the shape of the dose curve; as a rule, active = well fitted curve in the direction sought with a large enough effect; inconclusive = small, poorly fitted or top-dose-only effect, or another doubt; inactive = no such curve, though single readings can be large; an effect the other way counts as inactive or inconclusive. Unless noted, % is scaled to controls: 0 for no effect and ±100 for the full control effect.

SMILES	IL1B secr inh	HT1080-NT tox	HT1080 IDH1KD tx	TDP1 cell noCPT	DT40 TDP1 CPT
CNc1oc(/C=C/c2cc(OC)c(OC)c(OC)c2)nc1C#N	·	·	·	23.1µM*	?
CC(C)(C)c1nnc(NC(=O)c2cc(-c3ccccc3)nc3ccccc23)s1	-14.6	-21.0%	-19.6%	-29.6%	-6.8%
Cc1ccc(C)c(N2CCN(C3=C(c4ccccc4)C(=O)c4ccccc43)CC2)c1	·	·	·	16.4µM*	7.31µM*
COc1ccccc1C(=O)NC(=O)COC(=O)Cc1ccccc1[N+](=O)[O-]	15.6	5.5%	17.6%	?	?
CCN1CCN(c2cc(C)c3cc(NC(=S)N4CCCC4)ccc3n2)CC1	-0.6	?	-8.5%	-24.3%	-2.1%
CN1CCC(NC(=O)c2ccncc2)CC1	-5.2	20.9%	20.3%	-11.8%	-8.6%
CCCNC(=O)c1c(CSc2ccc(Cl)cc2)noc1C(=O)NCc1ccccc1	?	-4.8%	0.4%	?	?
CC1CN(C(=O)CCC(=O)NCCCN2CCN(Cc3ccccc3)CC2)c2cc(Cl)ccc2O1 (stereo unspecified)	-22.2	-10.8%	-2.1%	?	20.6µM*
Cc1ccc2c(c1)S/C(=C\c1cccc[n+]1C)N2CCO	17.5	-3.4%	16.4µM*	1.64µM*	1.16µM*
CCOC(=O)c1ccc(NC2c3ccccc3C(=O)N2c2ccc(C)cn2)cc1 (stereo unspecified)	13.9	2.0%	-0.9%	?	?
CN(C)CCNC(=O)c1c(CSc2ccc(Cl)cc2)noc1C(=O)NCc1ccccc1	-3.9	7.4%	9.0%	16.4µM*	18.4µM*
COc1cc(/C=C/C(=O)N2CCCC2)cc(OC)c1OC	0.0	10.5%	8.3%	3.2%	9.2%
Cc1cc(C(=O)O)cc(Br)c1N	12.9	2.7%	12.2%	4.9%	15.0%
Cc1cccn2c(=O)c3cc(C(=O)NCC4CCCO4)c(=N)n(Cc4cccnc4)c3nc12 (stereo unspecified)	-11.3	12.7%	10.7%	25.9µM*	18.4µM*
CCOCC(=O)NC1CCc2cc(OC)c(OC)c(OC)c2-c2ccc(SC)c(=O)cc21 (stereo unspecified)	0.0	0.0116µM*	?	0.164µM*	0.0146µM*
Brc1cccc(OCCCNC2CCCC2)c1	?	-27.4%	-10.3%	20.6µM*	?
O=C1c2cccc3cc([N+](=O)[O-])cc(c23)C(=O)N1c1nncs1	9.1	0.2%	-4.5%	-6.7%	1.7%
O=C(Cn1nc(-c2ccccc2)c2cnc3ccc(F)cc3c21)NC1CCCC1	·	·	·	1.6%	-18.9%
COc1ccc(-c2csc(/C(C#N)=C/Nc3cc4oc5ccccc5c4cc3OC)n2)cc1	36.4	16.8%	16.0%	-6.5%	7.8%
COc1ccc(-c2cc3c(=O)n(CC(=O)Nc4ccc(C(C)=O)cc4)ncn3n2)cc1	-21.8	-3.3%	-3.4%	-5.6%	6.7%
O=C(NCc1ccccc1Cl)c1cc2cccc3c2n1CCS3	·	·	·	?	23.1µM*
COc1ccc(C2C3C(=O)N(Cc4ccccc4)C(=O)C3ON2c2ccccc2)c(OC)c1OC (stereo unspecified)	-3.6	-6.9%	-4.3%	20.6µM*	?
Fc1ccccc1CNc1nc(NCC2CC2)nc2ccsc12	-76.0*	23.1µM*	20.6µM*	16.4µM*	14.6µM*
Cc1cc2cc(CNC(=O)Cc3cccs3)ccc2n1C	-3.4	5.7%	-1.1%	?	8.2µM*
CC(C)(C)OC(=O)N1CCC(c2c(C(=O)NCc3ccco3)cnn2-c2ccc(F)cc2F)CC1	·	·	·	?	23.1µM*
C/C(=N\NC(=O)c1ccccc1NC(=O)c1ccc(Cl)cc1)c1ccncc1	34.5	0.517µM*	1.3µM*	1.16µM*	0.92µM*
Cc1ccc(CN2CCC(CNc3ncnc4onc(-c5ccc(Cl)cc5)c34)CC2)cc1	·	·	·	16.4µM*	18.4µM*
CCN(CC)CCCNC(=O)c1cn(CC)c2ccc(S(=O)(=O)N3CCC(C)CC3)cc2c1=O	·	·	·	?	1.0%
CC(C)Oc1ccc(F)cc1-c1cc(C(=O)NC2CCCCC2)[nH]n1	-19.9	4.7%	-27.0%	14.6µM*	?
